The record followed here is the supplement of paper PMC9262897, “Low-cost anti-mycobacterial drug discovery using engineered E. coli” (Nature Communications, 2022).

Common to all, as to test: growth (OD600 after 10 h); higher = more growth (less inhibition)
Experiment [1] concerns E. coli TESEC Alr+ wild-type control. To be noted: compound 0.1 mM; raw OD600 reference: median of DMSO wells 0.241, cell-free background 0.041. The protocol: (§1)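 TESEC Mtb Alr E. coli, or the Alr+ wild-type control, in 384-well plates with Prestwick library compounds at 0.1 mM and 1% DMSO, across arabinose induction levels of 1E3 to 1E7 nM. Growth is read as OD600 after 10 h at 37 °C in triplicate biological replicates.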

Experiment [2] deals with E. coli TESEC Mtb Alr. To be noted: compound 0.1 mM. Here is the method: as §1
The next experiment deals with E. coli TESEC Mtb Asd. To be noted: compound 0.1 mM. Here is the method:
(§2)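 TESEC E. coli strains in which the native enzyme is deleted and replaced by arabinose-inducible Mtb Asd, DapB, CysH or TrpD, each grown in its selective medium. Strains were screened against the Prestwick library at 0.1 mM and 1% DMSO in 384-well format at low and high arabinose induction. Growth is read as OD600 after 10 h in triplicate.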

In another experiment the test system is E. coli TESEC Mtb DapB. To be noted: compound 0.1 mM. Here is the method: as §2
Experiment [3] relates to E. coli TESEC Alr+ wild-type control. To be noted: compound 0.1 mM; raw OD600 reference: median of DMSO wells 0.49, cell-free background 0.052. The protocol:
(§3)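 TESEC Mtb Alr E. coli (ΔaraC ΔtolC ΔentC Δalr ΔdadX, arabinose-inducible Mtb Alr) or the Alr+ wild-type control strain, grown in defined M9-fructose medium without D-alanine in 96-well plates with Prestwick library compounds at 0.1 mM and 1% DMSO. Low Alr induction is 0.1 µM arabinose and high induction is 10 mM arabinose.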

The test system of experiment [4] is E. coli TESEC Mtb Alr. To be noted: compound 0.1 mM. The protocol: as §3
The source holds these as a separate data set.

Where [5] appears, read: arabinose 1000 nM, raw OD600 reference: median of DMSO wells 0.294, cell-free background 0.041.
Setting [6] is: arabinose 10000 nM, raw OD600 reference: median of DMSO wells 0.264, cell-free background 0.041.
The mark [7] stands for this setting: arabinose 100000 nM, raw OD600 reference: median of DMSO wells 0.201, cell-free background 0.041.
[8] abbreviates: arabinose 1000000 nM, raw OD600 reference: median of DMSO wells 0.193, cell-free background 0.041.
Setting [9] is: arabinose 10000000 nM, raw OD600 reference: median of DMSO wells 0.146, cell-free background 0.041.
[10] abbreviates: arabinose induction (level): High, raw OD600 reference: median of DMSO wells 0.331, cell-free background 0.041.
[11] abbreviates: arabinose induction (level): Low, raw OD600 reference: median of DMSO wells 0.417, cell-free background 0.041.
Where [12] appears, read: arabinose induction (level): High, raw OD600 reference: median of DMSO wells […], cell-free background 0.041.
The mark [13] stands for this setting: arabinose induction (level): Low, raw OD600 reference: median of DMSO wells 0.227, cell-free background 0.041.
Where [14] appears, read: arabinose 100 nM, raw OD600 reference: median of DMSO wells 0.413, cell-free background 0.052.
The mark [15] stands for this setting: arabinose 10000000 nM, raw OD600 reference: median of DMSO wells […], cell-free background 0.052.

Structures can show the parent of a compound that is named as a salt. ± gives the standard deviation of the averaged measurements.

Take `CN(C)CCC=C1c2ccccc2COc2ccccc21` [Doxepin hydrochloride]: the growth was 0.199 ± 0.018 in experiment [1]; 0.245 ± 0.0099 with E. coli TESEC Mtb Alr [2] (setting [5]); 0.262 ± 0.011 in the experiment on E. coli TESEC Mtb Alr [2] (setting [6]); 0.178 ± 0.0063 with E. coli TESEC Mtb Alr [2] (setting [7]); 0.134 ± 0.0022 in the experiment with E. coli TESEC Mtb Alr [2] (setting [8]); 0.144 ± 0.0036 in the experiment on E. coli TESEC Mtb Alr [2] (setting [9]). Moreover, the growth in the experiment with E. coli TESEC Mtb Asd (setting [10]) is 0.186 ± 0.034; with E. coli TESEC Mtb Asd (setting [11]), 0.326 ± 0.032; in the experiment on E. coli TESEC Mtb DapB (setting [12]), 0.169 ± 0.013; in the experiment on E. coli TESEC Mtb DapB (setting [13]), 0.182 ± 0.013; in experiment [3] it was 0.472 ± 0.033; in the experiment on E. coli TESEC Mtb Alr [4] (setting [14]), 0.41 ± 0.0055. This compound also yielded a growth with E. coli TESEC Mtb Alr [4] (setting [15]) of 0.342 ± 0.046.
As for `C=C(NC(=O)C(=C)NC(=O)c1csc(C2=N[C@@H]3c4csc(n4)[C@H]4NC(=O)c5csc(n5)[C@H]([C@](C)(O)[C@@H](C)O)NC(=O)[C@H]5CSC(=N5)/C(=C/C)NC(=O)[C@H]([C@@H](C)O)NC(=O)c5csc(n5)[C@]3(CC2)NC(=O)[C@H](C)NC(=O)C(=C)NC(=O)[C@H](C)NC(=O)[C@H]([C@@H](C)CC)N[C@@H]2C=Cc3c([C@H](C)O)cc(nc3[C@H]2O)C(=O)O[C@@H]4C)n1)C(N)=O` [Thiostrepton], the growth in experiment [1] is 0.297 ± 0.021; in the experiment with E. coli TESEC Mtb Alr [2] (setting [5]), 0.327 ± 0.004; with E. coli TESEC Mtb Alr [2] (setting [6]), 0.298 ± 0.013; with E. coli TESEC Mtb Alr [2] (setting [7]), 0.397 ± 0.0046; with E. coli TESEC Mtb Alr [2] (setting [8]) it was 0.185 ± 0.0083; in the experiment on E. coli TESEC Mtb Alr [2] (setting [9]), 0.229 ± 0.02. The growth in the experiment with E. coli TESEC Mtb Asd (setting [10]) was 0.295 ± 0.053; in the experiment with E. coli TESEC Mtb Asd (setting [11]), 0.299 ± 0.091; in the experiment with E. coli TESEC Mtb DapB (setting [12]), 0.164 ± 0.047; with E. coli TESEC Mtb DapB (setting [13]), 0.194 ± 0.058; in experiment [3] it was 0.603 ± 0.094; in the experiment with E. coli TESEC Mtb Alr [4] (setting [14]) it was 0.415 ± 0.019. Moreover, the growth with E. coli TESEC Mtb Alr [4] (setting [15]) came out at 0.316 ± 0.032.
As to `Nc1ncnc2c1ncn2C1OC(COP(=O)(O)O)C(O)C1O` (configuration not stated) [Adenosine 5'-monophosphate monohydrate], the growth in experiment [1] came out at 0.26 ± 0.015; in the experiment on E. coli TESEC Mtb Alr [2] (setting [5]), 0.32 ± 0.013; in the experiment on E. coli TESEC Mtb Alr [2] (setting [6]), 0.2658 ± 0.0011; with E. coli TESEC Mtb Alr [2] (setting [7]), 0.237 ± 0.021; with E. coli TESEC Mtb Alr [2] (setting [8]), 0.175 ± 0.0094; with E. coli TESEC Mtb Alr [2] (setting [9]), 0.15 ± 0.0046. Also, the growth was 0.276 ± 0.078 in the experiment on E. coli TESEC Mtb Asd (setting [10]); 0.336 ± 0.058 in the experiment with E. coli TESEC Mtb Asd (setting [11]); 0.214 ± 0.0055 in the experiment on E. coli TESEC Mtb DapB (setting [12]); 0.25 ± 0.071 in the experiment with E. coli TESEC Mtb DapB (setting [13]); 0.569 ± 0.09 in experiment [3]; 0.374 ± 0.033 with E. coli TESEC Mtb Alr [4] (setting [14]). In the experiment on E. coli TESEC Mtb Alr [4] (setting [15]), this compound registered a growth of 0.363 ± 0.013.
For the compound `COCCCOc1ccnc(C[S+]([O-])c2nc3ccccc3[nH]2)c1C` (configuration not stated) [Rabeprazole Sodium salt], the growth in experiment [1] amounted to 0.186 ± 0.0019; with E. coli TESEC Mtb Alr [2] (setting [5]) it was 0.213 ± 0.023; in the experiment with E. coli TESEC Mtb Alr [2] (setting [6]), 0.262 ± 0.011; in the experiment on E. coli TESEC Mtb Alr [2] (setting [7]) it was 0.135 ± 0.0037; in the experiment on E. coli TESEC Mtb Alr [2] (setting [8]), 0.0782 ± 0.0026; in the experiment with E. coli TESEC Mtb Alr [2] (setting [9]), 0.1339 ± 0.0007. Further, the growth with E. coli TESEC Mtb Asd (setting [10]) came out at 0.423 ± 0.028; in the experiment with E. coli TESEC Mtb Asd (setting [11]), 0.371 ± 0.01; in the experiment with E. coli TESEC Mtb DapB (setting [12]) it was 0.176 ± 0.021; in the experiment on E. coli TESEC Mtb DapB (setting [13]), 0.207 ± 0.0085; in experiment [3], 0.375 ± 0.0068; in the experiment on E. coli TESEC Mtb Alr [4] (setting [14]), 0.357 ± 0.011. The compound further yielded a growth in the experiment on E. coli TESEC Mtb Alr [4] (setting [15]) of 0.152 ± 0.035.
